Records with an inconclusive call do not appear. Calls of active or inactive are those of the source. Unless noted, calls come from the whole dose curve.
How the values were obtained:
[1] = qHTS assay to identify small molecule agonists of the peroxisome proliferator-activated receptor delta (PPARd) signaling pathway - cell viability counter screen (AID 743211; active = well fitted curve in the direction sought with a large enough effect in the repeat runs; an effect the other way counts as inactive or inconclusive; note: % is set by controls: 0 for no effect and ±100 for the full control effect; nearly all actives have a fitted effect of over 55% in size)
Method in brief: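 Luminescent ATP viability assay (CellTiter-Glo, 30 min RT) in UAS-bla HEK293H cells carrying the PPAR delta reporter construct, 3000 cells/well, after a 17 h compound treatment at 37 C.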

[2] = target: Peroxisome proliferator-activated receptor delta (Homo sapiens) (UniProt Q03181); assay: qHTS assay to identify small molecule agonists of the peroxisome proliferator-activated receptor delta (PPARd) signaling pathway (AID 743212); note: % is set by controls: 0 for no effect and ±100 for the full control effect
Method in brief: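 HEK293H UAS-bla reporter cells, human PPARd system; compounds delivered in DMSO after 5 h plating, then at 37 C. Beta-lactamase FRET read, 2 h RT substrate step.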

[3] = qHTS assay to identify small molecule antagonists of the peroxisome proliferator-activated receptor delta (PPARd) signaling pathway - cell viability counter screen (AID 743213; active = well fitted curve in the direction sought with a large enough effect in the repeat runs; an effect the other way counts as inactive or inconclusive; note: % is set by controls: 0 for no effect and ±100 for the full control effect; nearly all actives have a fitted effect of over 50% in size)
Method in brief: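 In this counter screen, HEK293H cells carrying a UAS-beta-lactamase reporter are co-treated with test compounds and 300 nM L165041 (final) for 17 h at 37 C; cell viability is quantified by CellTiter-Glo luminescence.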

[4] = target: Peroxisome proliferator-activated receptor delta (Homo sapiens) (UniProt Q03181); assay: qHTS assay to identify small molecule antagonists of the peroxisome proliferator-activated receptor delta (PPARd) signaling pathway (AID 743215; active = well fitted inhibition curve with a large enough effect in the signal ratio in the repeat runs, not every such curve was filed as active; the % refers to the signal ratio;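 note: cells stimulated with agonist L165041 at 300 nM final during compound exposure; series mostly up to about 62 µM; % is set by controls: 0 for no effect and ±100 for the full control effect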)
Method in brief: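 PPARd-bla HEK293H cells (UAS-bla reporter) preincubated 5 h, then given compound plus 300 nM final L165041 agonist for 17 h at 37 C. Beta-lactamase activity read by LiveBLAzer B/G FRET substrate fluorescence after 2 h at room temperature.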

[5] = qHTS assay to identify small molecule agonists of the farnesoid-X-receptor (FXR) signaling pathway - cell viability counter screen (AID 743218; active = well fitted curve in the direction sought with a large enough effect in the repeat runs; an effect the other way counts as inactive or inconclusive; note: % is set by controls: 0 for no effect and ±100 for the full control effect; nearly all actives have a fitted effect of over 45% in size)
Method in brief: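 FXR-UAS-bla HEK 293T cells exposed to compounds for 16 h at 37C. Cytotoxicity read in the same wells by CellTiter-Glo luminescence after 30 min at room temperature, following the beta-lactamase FRET read.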

[6] = qHTS assay to identify small molecule antagonists of the farnesoid-X-receptor (FXR) signaling pathway - cell viability counter screen (AID 743221; active = well fitted cell-killing curve with a large enough effect in the repeat runs, not every such curve was filed as active; note: % is set by controls: 0 for no effect and ±100 for the full control effect; nearly all actives have a fitted effect of over 50% in size)
Method in brief: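 In GeneBLAzer FXR-UAS-bla HEK 293T cells stimulated with 50 uM chenodeoxycholic acid (final), compounds acted for 16 h at 37 C. Viability was assessed afterwards by CellTiter-Glo luminescence.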

[7] = target: Vitamin D3 receptor (Homo sapiens) (UniProt P11473); assay: qHTS assay to identify small molecule agonists of the vitamin D receptor (VDR) signaling pathway (AID 743222); note: % is set by controls: 0 for no effect and ±100 for the full control effect
Method in brief: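 VDR-bla cells plated 4 h at 37 C, then exposed to compounds for 16 h at 37 C. Beta-lactamase reporter activity measured by fluorescence after 2 h room-temperature loading with LiveBLAzer B/G FRET substrate.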

[8] = qHTS assay to identify small molecule agonists of the vitamin D receptor (VDR) signaling pathway - cell viability counter screen (AID 743224; active = well fitted curve in the direction sought with a large enough effect in the repeat runs; an effect the other way counts as inactive or inconclusive; note: series mostly up to about 63 µM; % is set by controls: 0 for no effect and ±100 for the full control effect; nearly all actives have a fitted effect of over 50% in size)
Method in brief: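 VDR-bla cells, 4 h after plating, exposed to compounds for 16 h at 37C; viability then read in the same wells as CellTiter-Glo luminescence after 30 min at room temperature, following the bla FRET read.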

[9] = qHTS assay to identify small molecule agonists of the NFkB signaling pathway (AID 1159509; active = well fitted curve in the direction sought with a large enough effect in the signal ratio in the repeat runs, not every such curve was filed as active; the % refers to the signal ratio; note: series mostly up to about 61 µM; % is set by controls: 0 for no effect and ±100 for the full control effect)
Method in brief: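 NFkB-bla ME-180 cells with a beta-lactamase reporter under an NF-kB response element were plated overnight, treated with compounds in DMSO for 5 hr at 37 C, then loaded with FRET substrate for 1.5 hr at room temperature.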

[10] = qHTS assay to identify small molecule agonists of the NFkB signaling pathway - cell viability counter screen (AID 1159515); note: series mostly up to about 61 µM; % is set by controls: 0 for no effect and ±100 for the full control effect; nearly all actives have a fitted effect of over 55% in size
Method in brief: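 NFkB-bla ME-180 cells, 2,000/well, plated overnight at 37 C; compound added for 5 hr at 37 C. Viability read in the same wells as the bla reporter, by CellTiter-Glo luminescence after 30 min at room temperature.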

[11] = qHTS assay to identify small molecule agonists of the endoplasmic reticulum stress response signaling pathway (AID 1159516; active = well fitted activation curve with a large enough effect in the signal ratio in the repeat runs, not every such curve was filed as active; the % refers to the signal ratio; note: % is set by controls: 0 for no effect and ±100 for the full control effect)
Method in brief: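 CellSensor ESRE-bla HeLa cells, 1,500 per well, plated overnight, then exposed to compounds for 5 hr at 37 C. Beta-lactamase reporter read with LiveBLAzer B/G FRET substrate after 2 hr at room temperature, 405 nm excitation, 460 and 530 nm emission.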

[12] = qHTS assay to identify small molecule agonists of the endoplasmic reticulum stress response signaling pathway - cell viability counter screen (AID 1159517);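 note: HeLa cells carrying an ER stress response element beta-lactamase reporter; series mostly up to about 61 µM; % is set by controls: 0 for no effect and ±100 for the full control effect; nearly all actives have a fitted effect of over 50% in size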
Method in brief: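 Cells, HeLa ESRE-bla; density, 1,500/well; dosing, 5 hr at 37 C, 5% CO2; readout, CellTiter-Glo luminescence after 30 min RT.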

[13] = qHTS assay to identify small molecule antagonists of the retinoid-related orphan receptor gamma (ROR-gamma) signaling pathway - cell viability counter screen (AID 1159520; active = well fitted curve in the direction sought with a large enough effect in the repeat runs; an effect the other way counts as inactive or inconclusive)
Method in brief: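 Cytotoxicity was read from cellular ATP (CellTiter-Glo luminescence) after 16 hr at 37 C with 1 uM doxycycline induction. The inducer was added 2 hr after compound transfer to Tet-on ROR gamma CHO cells.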

[14] = qHTS assay to identify small molecule agonists of the AP-1 signaling pathway - cell viability counter screen (AID 1159525); note: nearly all actives have a fitted effect of over 55% in size
Method in brief: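 Luminescent ATP readout (Cell Titer Glo, 30 min RT), normalised to DMSO and tetra n-octyl ammonium bromide controls. Cells were ME-180 AP-1-bla in 0.5% dialyzed FBS Opti-MEM, with a 5 h, 37 °C compound exposure.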

[15] = qHTS assay to identify small molecule agonists of the AP-1 signaling pathway (AID 1159526); note: % is set by controls: 0 for no effect and ±100 for the full control effect
[16] = target: Bile acid receptor (Homo sapiens) (UniProt Q96RI1); assay: qHTS assay to identify small molecule antagonists of the farnesoid-X-receptor (FXR) signaling pathway (AID 743217; active = well fitted inhibition curve with a large enough effect in the signal ratio in the repeat runs, not every such curve was filed as active; the % refers to the signal ratio; note: % is set by controls: 0 for no effect and ±100 for the full control effect)
Method in brief: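 FXR-UAS-bla HEK 293T cells (beta-lactamase reporter) given compound plus chenodeoxycholic acid (50 uM final), 16 h at 37C. LiveBLAzer B/G FRET substrate added for 2 h at room temperature; fluorescence read.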

[17] = target: Bile acid receptor (Homo sapiens) (UniProt Q96RI1); assay: qHTS assay to identify small molecule agonists of the farnesoid-X-receptor (FXR) signaling pathway (AID 743220; active = well fitted activation curve with a large enough effect in the signal ratio in the repeat runs, not every such curve was filed as active; the % refers to the signal ratio; note: % is set by controls: 0 for no effect and ±100 for the full control effect)
Method in brief: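 Beta-lactamase reporter under UAS control in GeneBLAzer FXR HEK 293T cells (5000/well) measured with LiveBLAzer FRET substrate after 2 h at room temperature. Compound exposure lasted 16 h at 37C.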

[18] = target: Vitamin D3 receptor (Homo sapiens) (UniProt P11473); assay: qHTS assay to identify small molecule antagonists of the vitamin D receptor (VDR) signaling pathway (AID 743223; active = well fitted inhibition curve with a large enough effect in the signal ratio in the repeat runs, not every such curve was filed as active; the % refers to the signal ratio; note: % is set by controls: 0 for no effect and ±100 for the full control effect)
Method in brief: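 Agonist 1alpha,25-dihydroxyvitamin D3 (3 nM in well) was added with each compound to VDR-bla cells preincubated 4 h. Cells stood 16 h at 37C, then FRET substrate 2 h at room temperature; fluorescence intensity recorded.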

[19] = qHTS assay to identify small molecule antagonists of the vitamin D receptor (VDR) signaling pathway - cell viability counter screen (AID 743225; active = well fitted curve in the direction sought with a large enough effect in the repeat runs; an effect the other way counts as inactive or inconclusive)
Method in brief: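 Luminescent cell viability (CellTiter-Glo) in VDR-bla HEK 293T cells after 16 h compound exposure at 37C in the presence of 3 nM final 1-alpha,25-dihydroxy vitamin D3.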

[20] = target: Nuclear receptor ROR-gamma (Homo sapiens) (UniProt P51449); assay: qHTS assay to identify small molecule antagonists of the retinoid-related orphan receptor gamma (ROR-gamma) signaling pathway (AID 1159521; active = well fitted curve in the direction sought with a large enough effect in the repeat runs; an effect the other way counts as inactive or inconclusive)
Method in brief: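 CHO cells expressing RORγ under a TET-on promoter, luciferase under RORE control. Dox 1 uM final, 16 h; compounds added 2 h prior. Luminescence decrease measured.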

Chain of Vitamin D3 receptor (Homo sapiens) (P11473 whole entry, looked up): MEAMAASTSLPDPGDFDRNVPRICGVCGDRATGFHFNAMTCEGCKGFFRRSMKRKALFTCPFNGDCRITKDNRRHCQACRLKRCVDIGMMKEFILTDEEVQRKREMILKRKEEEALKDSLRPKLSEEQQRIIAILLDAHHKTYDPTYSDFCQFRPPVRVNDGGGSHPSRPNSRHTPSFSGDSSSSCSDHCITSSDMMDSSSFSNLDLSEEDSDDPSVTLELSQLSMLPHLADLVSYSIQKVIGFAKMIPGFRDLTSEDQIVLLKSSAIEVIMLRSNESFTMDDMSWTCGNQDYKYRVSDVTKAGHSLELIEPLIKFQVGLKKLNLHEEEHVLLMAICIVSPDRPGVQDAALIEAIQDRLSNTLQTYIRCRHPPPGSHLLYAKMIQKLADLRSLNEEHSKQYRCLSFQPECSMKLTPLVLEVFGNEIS
Chain of Peroxisome proliferator-activated receptor delta (Homo sapiens) (Q03181 whole entry, looked up): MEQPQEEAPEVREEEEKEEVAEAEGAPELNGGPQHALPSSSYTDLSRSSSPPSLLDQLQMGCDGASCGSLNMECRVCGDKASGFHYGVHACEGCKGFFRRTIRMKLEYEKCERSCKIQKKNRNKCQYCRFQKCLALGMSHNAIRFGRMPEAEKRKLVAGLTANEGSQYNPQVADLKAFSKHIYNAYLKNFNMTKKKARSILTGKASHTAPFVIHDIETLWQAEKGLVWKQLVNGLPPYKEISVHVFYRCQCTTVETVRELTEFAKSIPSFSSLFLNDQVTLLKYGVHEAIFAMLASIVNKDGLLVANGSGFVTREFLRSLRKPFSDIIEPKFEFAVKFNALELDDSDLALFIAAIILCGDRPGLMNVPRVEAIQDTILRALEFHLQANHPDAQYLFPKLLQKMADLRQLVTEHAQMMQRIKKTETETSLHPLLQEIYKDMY
Chain of Bile acid receptor (Homo sapiens) (Q96RI1 whole entry, looked up): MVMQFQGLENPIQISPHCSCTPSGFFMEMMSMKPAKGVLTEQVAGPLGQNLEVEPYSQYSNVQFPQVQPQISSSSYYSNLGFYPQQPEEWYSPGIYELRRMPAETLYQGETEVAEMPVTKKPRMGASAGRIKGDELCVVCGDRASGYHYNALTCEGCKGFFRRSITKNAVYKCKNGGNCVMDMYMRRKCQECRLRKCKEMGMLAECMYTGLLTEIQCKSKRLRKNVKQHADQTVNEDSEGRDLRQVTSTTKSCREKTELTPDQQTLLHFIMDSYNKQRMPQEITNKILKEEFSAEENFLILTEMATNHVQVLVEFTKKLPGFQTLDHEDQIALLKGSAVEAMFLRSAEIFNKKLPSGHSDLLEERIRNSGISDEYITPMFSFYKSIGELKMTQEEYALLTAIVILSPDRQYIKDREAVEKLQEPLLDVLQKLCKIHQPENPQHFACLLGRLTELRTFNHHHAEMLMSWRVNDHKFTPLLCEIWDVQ

CCCO
inactive: outcome [1] | outcome [2] | outcome [3] | outcome [4] | Potency [5] | outcome [6] | outcome [7] | outcome [8] | outcome [9] | outcome [10] | outcome [11] | outcome [12] | outcome [13] | outcome [14] | outcome [15]

NS(=O)(=O)c1cc2c(cc1Cl)NC(CC1CCCC1)NS2(=O)=O (configuration not stated)
inactive: outcome [1] | outcome [3] | outcome [16] | Potency [5] | outcome [17] | outcome [6] | outcome [7] | outcome [18] | outcome [19] | outcome [9] | outcome [10] | outcome [11] | outcome [12] | outcome [13] | outcome [14] | outcome [15]

C=C[Si](C)(C)O[Si](C)(C)C=C
inactive: outcome [1] | outcome [3] | Potency [5] | outcome [6] | outcome [7] | outcome [18] | outcome [8] | outcome [19] | outcome [9] | outcome [10] | outcome [11] | outcome [12] | outcome [13] | outcome [14] | outcome [15]

Cc1nc([N+](=O)[O-])cn1-c1ccc([N+](=O)[O-])cc1
inactive: outcome [1] | outcome [2] | outcome [3] | outcome [4] | outcome [16] | Potency [5] | outcome [17] | outcome [6] | outcome [7] | outcome [18] | outcome [8] | outcome [19] | outcome [9] | outcome [10] | outcome [11] | outcome [12] | outcome [13] | outcome [14] | outcome [15]

Nc1cc(S(=O)(=O)O)ccc1S(=O)(=O)O
inactive: outcome [1] | outcome [2] | outcome [3] | outcome [16] | outcome [17] | outcome [6] | outcome [7] | outcome [18] | outcome [8] | outcome [19] | outcome [9] | outcome [10] | outcome [11] | outcome [12] | outcome [13] | outcome [14] | outcome [15]

CCCCCCCC/C=C\CCCCCCCC(=O)OC[C@@H](O)[C@H]1OC[C@H](O)[C@H]1O
inactive: outcome [1] | outcome [2] | outcome [3] | outcome [4] | Potency [5] | outcome [6] | outcome [7] | outcome [18] | outcome [8] | outcome [9] | outcome [10] | outcome [11] | outcome [12] | outcome [13] | outcome [14] | outcome [15]

CCCCCC1Nc2cc(C(F)(F)F)c(S(N)(=O)=O)cc2S(=O)(=O)N1 (configuration not stated)
inactive: outcome [1] | outcome [2] | outcome [3] | outcome [4] | Potency [5] | outcome [6] | outcome [7] | outcome [18] | outcome [8] | outcome [9] | outcome [10] | outcome [11] | outcome [12] | outcome [13] | outcome [14] | outcome [15]

COc1ccc(OC)c(NC(=O)CC(C)=O)c1
inactive: outcome [1] | outcome [2] | outcome [3] | Potency [5] | outcome [6] | outcome [7] | outcome [18] | outcome [19] | outcome [9] | outcome [10] | outcome [11] | outcome [12] | outcome [13] | outcome [14] | outcome [15]

COc1ccc(NS(=O)(=O)c2ccc(N)cc2)nn1
inactive: outcome [1] | outcome [2] | outcome [3] | outcome [16] | outcome [17] | outcome [6] | outcome [7] | outcome [18] | outcome [8] | outcome [9] | outcome [10] | outcome [11] | outcome [12] | outcome [13] | outcome [14] | outcome [15]

Nc1c(NC/C=C\COc2cc(CN3CCCCC3)ccn2)c(=O)c1=O
inactive: outcome [1] | outcome [2] | outcome [3] | outcome [4] | outcome [16] | Potency [5] | outcome [17] | outcome [6] | outcome [18] | outcome [8] | outcome [19] | outcome [9] | outcome [10] | outcome [11] | outcome [12] | activity, negative = cytotoxicity [13] 0% [at 19 µM] | viability change, negative = cytotoxic [14] -1.48% [at 15.8 µM] | activation [15] -3.62% [at 15.8 µM]

O=C(O)c1ccc(OCCN2CCCCC2)cc1
inactive: outcome [1] | outcome [2] | outcome [3] | outcome [4] | Potency [5] | outcome [6] | outcome [7] | outcome [18] | outcome [8] | outcome [19] | outcome [9] | outcome [10] | outcome [11] | outcome [12] | outcome [13] | outcome [14] | outcome [15]

CCCCCCCCOC(C)=O
inactive: outcome [1] | outcome [2] | outcome [3] | outcome [4] | Potency [5] | outcome [6] | outcome [7] | outcome [8] | outcome [19] | outcome [9] | outcome [10] | outcome [11] | outcome [12] | outcome [13] | outcome [14] | outcome [15]

CCOC(=O)OCC/C(SC(=O)OCC)=C(\C)N(C=O)Cc1cnc(C)nc1N
inactive: outcome [1] | Potency [5] | outcome [6] | outcome [7] | outcome [18] | outcome [8] | outcome [9] | outcome [10] | outcome [11] | outcome [12] | outcome [13] | outcome [20] | outcome [14] | outcome [15]

CCCCCCCCCCC
inactive: outcome [1] | outcome [3] | Potency [5] | outcome [6] | outcome [8] | outcome [19] | outcome [9] | outcome [10] | outcome [11] | outcome [12] | outcome [13] | outcome [14] | outcome [15]

CCN1CN(CC)CN(CC)C1
inactive: outcome [2] | outcome [3] | outcome [4] | outcome [16] | Potency [5] | outcome [17] | outcome [6] | outcome [8] | outcome [19] | outcome [9] | outcome [10] | outcome [11] | outcome [12] | outcome [13] | outcome [14] | outcome [15]

O=C(c1ccc2c(c1)C(=O)OC2=O)c1ccc2c(c1)C(=O)OC2=O
inactive: outcome [1] | outcome [2] | outcome [3] | outcome [4] | outcome [16] | Potency [5] | outcome [17] | outcome [6] | outcome [7] | outcome [8] | outcome [19] | outcome [9] | outcome [10] | outcome [12] | outcome [13] | outcome [20] | outcome [14] | outcome [15]
